Screening results: PubChem, several laboratories
Compounds with a hit are over-represented: about 5.4% of the library has one in this group of screens.
PP1 counter – blocks human PP1-alpha phosphatase, a PP5 counter-screen; 320,000 tested, 0.9% active; AID 2235; inhibition, % at 6.7 µM; purified PP1alpha, OMFP fluorescence; P62136;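 active = inhibition above the mean inhibition of all tested compounds plus 3 SD, computed separately for each screening campaign, cut at about 15% in these data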
Calb FLC – affects C. albicans growth with fluconazole; C. albicans CaCi-2 (fluconazole-resistant clinical isolate) + fluconazole, Alamar Blue growth, 48 h; growth inhibition, % (no concentration beside the values); 300,000 tested, 0.57% active; AID 1979;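 active = growth inhibition above about 58% in most replicates, limit read from the data, passing the limit was not always enough; inconclusive = exactly half the replicates above a set limit; inactive = most replicates below a set limit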;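 note: all wells also contain fluconazole at 8 µg/ml as a sub-toxic cotreatment; 0% = median of DMSO wells and 100% = median of geldanamycin control wells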
PP5 primary – PP5 (human) phosphatase inhibition; AID 1987; purified PP5c, OMFP substrate fluorescence; inhibition, % at 6.7 µM; P53041; 320,000 tested, 0.18% active;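 active = inhibition above the campaign's mean inhibition across all tested compounds plus 3 SD, cut at about 9.5% in these data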;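 note: 0% = DMSO only and 100% = 100 µM cantharidin control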
ALR H2O2 inh – human ALR oxidase inhibition via reduced H2O2 | purified ALR, DTT oxidation, H2O2 HRP-luminol luminescence | inhibition, % (concentration not given with the values) | 290,000 tested, 3.8% active;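 active = mean replicate inhibition above about 79%, with every replicate also reaching it, limit read from the data; inconclusive = only one of the two criteria met; inactive = mean below limit and not every replicate reaching it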
CSC inhib – blocks cancer stem cells | inhibition, % at 7.5 µM | 300,000 tested, 1.1% active | cancer stem cell-like cells viability, luminescence | AID 2717; in the data active = inhibition above about 75%; inconclusive = no clear call, values can overlap the other calls; tested in HMLE shEcad cells
PP1 inh confirm – confirmation of human PP1 phosphatase inhibitors; inhibition, % at 6.7 µM; purified PP1alpha, OMFP substrate fluorescence; 1,900 tested, 52% active; shares compounds with PP1 counter; AID 2358;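 active = mean PP1 inhibition above a set limit taken from the earlier primary screen, cut at about 15% in these data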
PP5 counter – counter-screen for PP1 inhibitors: human PP5 phosphatase inhibition; shares compounds with PP1 counter; purified PP5c, OMFP fluorescence; inhibition, % at 6.7 µM; 1,900 tested, 4% active;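 active = mean PP5 inhibition over triplicate wells above about 9.5% taken from the earlier PP1 screen, limit read from the data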
Active calls of the source: *.

Screening COC(=O)CCc1nc2ccccc2[nH]c1=O returned PP1 counter -2.5, Calb FLC -15.4, PP5 primary 0.7, ALR H2O2 inh -3.0 and CSC inhib 2.3.
CCOc1ccc(N=Cc2c(C)[nH]n(-c3nc4ccccc4[nH]3)c2=O)cc1 was read as PP1 counter 22.9*, Calb FLC -6.6, PP5 primary 1.8, CSC inhib 118.2*, PP1 inh confirm 13.6 and PP5 counter 0.9.
Screening O=c1nc(NC2CCCC2)ccn1Cc1cccc(Br)c1 returned PP1 counter -3.6, Calb FLC -5.9, PP5 primary -1.1 and ALR H2O2 inh -2.5.
For CCOc1ccccc1NC(=O)C1C2CCC(O2)C1C(=O)O (stereo not drawn) the results were PP1 counter 77.0*, Calb FLC 1.3, PP5 primary 76.7*, ALR H2O2 inh -2.8, CSC inhib -1.0, PP1 inh confirm 16.4* and PP5 counter 31.4*.
O=C(O)c1cc(-c2ccc(Cl)cc2)n(-c2ccc(Cl)cc2)n1 was read as PP1 counter 43.2*, Calb FLC 6.3, PP5 primary -1.1, ALR H2O2 inh 7.5, CSC inhib 0.7, PP1 inh confirm 45.2* and PP5 counter -3.1.
Screening CC(=O)N(C)Cc1ccc(C(=O)CSc2nnc(C3CC3)n2C2CC2)cc1 returned PP1 counter -3.6, PP5 primary 0.3, ALR H2O2 inh 45.8 and CSC inhib 0.5.
For Nc1ccc2c(c1)C/C(=C/c1ccco1)C2=O the results were PP1 counter 51.2*, Calb FLC -21.7, PP5 primary 0.3, ALR H2O2 inh 1.0, CSC inhib 12.1, PP1 inh confirm 9.0 and PP5 counter 2.6.
For Cc1ccc(NCCC(=O)c2cccs2)cc1Cl the results were PP1 counter 2.1, Calb FLC 19.0, PP5 primary 4.6, ALR H2O2 inh 13.6 and CSC inhib 6.5.
Screening Cc1ccc(-c2nc(CN(C)C3CCOCC3)c(C)o2)s1 returned PP1 counter 2.5, Calb FLC -3.8, PP5 primary -1.3, ALR H2O2 inh -2.9 and CSC inhib -4.4.
`O=C(N/N=C/c1ccc2cccnc2c1)c1ccco1` gave PP1 counter -6.5, Calb FLC 1.8, PP5 primary -0.6, ALR H2O2 inh -2.5 and CSC inhib -11.0.
For COc1cc(/C=C2/SC(=S)N(Cc3ccccc3)C2=O)ccc1OCC(=O)O the results were PP1 counter 20.3*, Calb FLC 4.2, PP5 primary 2.4, ALR H2O2 inh -2.3, CSC inhib 20.1, PP1 inh confirm 11.8 and PP5 counter -0.8.
Cc1noc(C)c1S(=O)(=O)N(CC(=O)O)c1ccc2c(c1)OCO2 was read as PP1 counter 1.9, Calb FLC -15.9, PP5 primary 0.9, ALR H2O2 inh -12.5 and CSC inhib -7.3.
O=C(c1ccc(=O)[nH]c1)N(Cc1cccs1)C1(C(=O)NC2CCCC2)CCCCC1 was read as PP1 counter 19.3*, Calb FLC -1.1, PP5 primary -0.6, ALR H2O2 inh -0.2, CSC inhib 3.4, PP1 inh confirm -4.3 and PP5 counter -4.7.
`O=C1CC(C(=O)Nc2ccc(Cl)c(Cl)c2)S/C(=N\N=C\c2ccco2)N1` (stereo not drawn) gave PP1 counter 22.5*, Calb FLC 13.1, PP5 primary -0.6, ALR H2O2 inh -1.1, CSC inhib 22.2, PP1 inh confirm 10.6 and PP5 counter -5.4.
Screening CCOc1ccc(C(=O)Nc2nnc(NC(=S)Nc3ccccc3)s2)cc1 returned PP1 counter 18.9*, Calb FLC 0.9, PP5 primary 1.2, ALR H2O2 inh -3.1, CSC inhib 22.1, PP1 inh confirm 32.9* and PP5 counter 3.8.
`CCOc1ccc(NC(=O)Cc2nnc(SCC(=O)N3CCOCC3)n2C)cc1` gave PP1 counter -1.2, Calb FLC 1.8, PP5 primary -0.6, ALR H2O2 inh -1.8 and CSC inhib 1.7.
